Assay results taken from the supplement of paper PMC10105736.
Unmarked numbers belong to inactive results.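 Rule for the calls: active = MAPPIT score above the 99th percentile of random reference set scores in the same batch; inactive = at or below it.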

How the values were obtained:
Test in all cases: MAPPIT interaction score (arbitrary units); higher = stronger binary interaction signal, active = hit call of the paper
RFeSP = conditions: MAPPIT configuration: N-N; pair source set: RRS
RIC-3 = conditions: MAPPIT configuration: N-C; pair source set: screen_3
Sod3 = conditions: MAPPIT configuration: N-C; pair source set: screen_4
RPA2 = conditions: MAPPIT configuration: N-N; pair source set: Finley_Y2H
ScsbetaG = conditions: MAPPIT configuration: N-N; pair source set: Finley_Y2H
Rab26 = conditions: MAPPIT configuration: N-N; pair source set: Lit-BS-16
Rbp1 = conditions: MAPPIT configuration: N-N; pair source set: Finley_Y2H
ReepB = conditions: MAPPIT configuration: N-N
Rgk3 = conditions: MAPPIT configuration: N-N; pair source set: Curagen_low_conf
RpL12 = conditions: MAPPIT configuration: N-N; pair source set: Lit-BS-16
RpL35A = conditions: MAPPIT configuration: N-N; pair source set: Finley_Y2H
RpL37A = conditions: MAPPIT configuration: N-N; pair source set: Curagen_high_conf
RpLP2 = conditions: MAPPIT configuration: N-N; pair source set: Finley_Y2H
RpS10b = conditions: MAPPIT configuration: N-N; pair source set: DPIM
RpS20 = conditions: MAPPIT configuration: N-N; pair source set: Curagen_low_conf
hpo = conditions: pair source set: Lit-BM-16
yki = conditions: pair source set: Lit-BM-16
RpS21 = conditions: MAPPIT configuration: N-N; pair source set: DPIM
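Note: HEK293T cells with Epo stimulation, STAT-responsive firefly luciferase reporter, fold induction versus unstimulated cells divided by the larger fold induction of two negative controls lacking either bait or prey.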

B1: E(spl)m4-BFM (protein)
chain: MCQNKINTNNTMTIKSNKKLSYSVKKLLQKIFKQQQRVEEEQNLKNALKANSLESLESMENSRNADLESASICASLESCENEANERLSQSCEIEDYDFEQLPTVPVHFVRTAHGTFFWTAVSDLPADNDLVEPLYCSTSNAIAIPQDRWVQA
- MAPPIT interaction score (RFeSP): 0.268

B2: Nplp2 (protein)
chain: MAKLAICILVFALFALALSARVPREESNPAQEFLTKAQGDFNEFIEKLKALDAKKVEGLFKDGLNTVQEGLQKLNETFLQAPAAST
- MAPPIT interaction score (RIC-3): 0.0485
- MAPPIT interaction score (Sod3): 2.23

B3: Lip3 (protein)
chain: MTRGALKVTILLVGLGLVLAGSRPISDCGERIEDDGYPMERHEVVTSDNYILTMHRIPYSPKTGESSNRPVAFLMHGMLSSSSDWVLMGPERSLAYMLADAGYDVWMGNARGNTYSKAHKYWPTYWQIFWNFSWNEIGMYDVPAMIDYVLAKTGQQQVQYVGHSQGTTVYLVMVSERPEYNDKIKSAHLLGPAAYMGNMKSPLTRAFAPILGQPNAIVEVCGSMEFMPSNKFKQDLGIEMCQATSPYADMCANEIFLIGGYDTEQLDYELLEHIKATSPAGASVNQNLHFCQEYNSGKFRKFDYTALRNPYEYGSYFPPDYKLKNAKAPVLLYYGANDWMCDVSDVRKLRDELPNMALDYLVPFEKWAHLDFIWGTEARKYVYDEVLKQMQSYE
- MAPPIT interaction score (RPA2): 0.346
- MAPPIT interaction score (ScsbetaG): 1.35

B4: Phb1 (protein)
chain: MAAQFFNRIGQMGLGVAVLGGVVNSALYNVEGGHRAVIFDRFTGIKENVVGEGTHFFIPWVQRPIIFDIRSQPRNVPVITGSKDLQNVNITLRILYRPIPDQLPKIYTILGQDYDERVLPSIAPEVLKAVVAQFDAGELITQREMVSQRVSQELTVRAKQFGFILDDISLTHLTFGREFTLAVEMKQVAQQEAEKARFVVEKAEQQKLASIISAEGDAEAAGLLAKSFGEAGDGLVELRRIEAAEDIAYQLSRSRGVAYLPSGQSTLLNLPSTIAQ
- MAPPIT interaction score (Rab26): 0.345

B5: Rsf1 (protein)
chain: MGDQRGTRVYVGNLTDKVKKDDLEGEFTKYGKLNSVWIAFNPPGFAFVEFEHRDDAEKACDILNGSELLGSQLRVEISKGRPRQGRRGGPMDRGGRRGDFGRHSITSGGSGGGGFRQRGSSGSSSRHTERGYSSGRSGASSYNGREGGGSGFNRREVYGGGRDSSRYSSGSSASYGRTGGQSAGRFRSRSPVGNHRF
- MAPPIT interaction score (Rbp1): 0.372

B6: Pdf (protein)
chain: MARYTYLVALVLLAICCQWGYCGAMAMPDEERYVRKEYNRDLLDWFNNVGVGQFSPGQVATLCRYPLILENSLGPSVPIRKRNSELINSLLSLPKNMNDAGK
- MAPPIT interaction score (ReepB; pair source set: Finley_Y2H): 2.66

B7: wol (protein)
chain: MWTCLCQLCFYLLSTLAVAALSIAALVLYKTKPYPNIKRHKDEETFLDPHTIKTVTFPSLEDSPSLELSVIVPAYNEEQRLPSMLDECLAFLEQKSAGTPNFTYEVIVVSDGSQDATVSVALGYSKKHGAEKVRVLELIENRGKGGAVRMGMLSARGRNLLFADADGATKFPDYDKLEVALKQLAPEWRDDGIAIGSRAHLENDAIATRSFFRTILMHGFHFLVWLFAVRSIRDTQCGFKLFTRTTARKLFTSLHVERWAFDVELLYLAENLKLPMSEVAVRWTEIDGSKLTPFWSWLQMGRDLFMIWVRYLVGAWRIASIQKKEK
- MAPPIT interaction score (ReepB; pair source set: Lit-BS-16): 0.541

B8: eEF1gamma (protein)
chain: MVKGTLYTYPENFRAYKALIAAQYSGAQVKVADNFKFGETNKSAEFLKKFPGGKVPAFETAEGQYLSESNAIAYLLANEQLRGGKCPFVQAQVQQWISFADNEIVPASCAWVFPLLGILPQQKNSTAKQEAEAVLQQLNQKLQDATFLAGERITLADIVVFSSLLHLYEYVLEPSVRSAFGNVNRWFVTILNQKQVQAVVKDYKLCEKALVFDPKKYAEFQAKTGAAKPQQQAQQQKQEKKPKEKKEAPKKAAEPAEELDAADEALAAEPKSKDPFDALPKGTFNFDDFKRVYSNEDEAKSIPYFFDKFDAENYSIWFGEYKYNEELSKVFMSCNLITGMFQRLDKMRKAAFASVCLFGEDGNSTISGIWVWRGQDLAFTLSPDWQIDYEVYDWKKLDAKSEETKKLVTQYFSWSGTDKDGRKFNQGKIFK
- MAPPIT interaction score (Rgk3): -0.0165

B9: Lap1 (protein)
chain: MPLLSKCFPCFKFKREEVIDKLDYSNTPLTDFPEVWQHERTLEELYLSTTRLQALPPQLFYCQGLRVLHVNSNNLESIPQAIGSLRQLQHLDLNRNLIVNVPEEIKSCKHLTHLDLSCNSLQRLPDAITSLISLQELLLNETYLEFLPANFGRLVNLRILELRLNNLMTLPKSMVRLINLQRLDIGGNEFTELPEVVGELKSLRELWIDFNQIRRVSANIGKLRDLQHFEANGNLLDTLPSELSNWRNVEVLSICSNSLEAFPFSVGMLKSLVTFKCESNGLTELPDSISYLEQLEELVLSHNKLIRLPSTIGMLRSLRFLFADDNQLRQLPDELCSCQQLSVLSVANNQLSALPQNIGNLSKMKVLNVVNNYINALPVSMLNLVNLTSMWLSDNQSQPLVPLQYLDASTKTQLTCFMLPQVTFKMNSIQAQQQAQEQYEFVYANQQQPHASPSRRICFAEEATILSNAKAQPAPNYPSFVAAPPTPTPDQMAGSVRLMRSPTPYPKELRQMSKYVRQAQAATSSANASEVREARVVTNGQIHCDSNNANQDVVDQATTSAIYGIAPETTHIYGVYQQPQQMAHPVPTQEYYGLPLVNYEAHYQQLYVEANTPLPTTHLNGDQDYELQPLQQQPMQQQALPTPRLEPPPYHIARVYTKKTPEDLNLYESMRQRKQQQQLQEQTIYQDALNSNSNFKTTAIGAQDVEESVDQLDYQNNISNNLEPNPEEEDQELDDTMSQHSLNSTATNNTSKASHKKSTWIFGVHKNPTVKQVTLKWENSIGFDIAELLNQVGIFVSSITPNTNAARLLNLNDKLLEIDGYDLTNANLSDAKRVLLNCGTVMNIMLSRK
- MAPPIT interaction score (RpL12): -0.0144

B10: Archease (protein)
chain: MEVEFSRENFLLPEMKYEYLDHTADVQIHGWGSSLKEAFEQCGVAMFGYMTELDYVSVEQCFEIEAHGDDLESLLFHFLDELLFLFSAEPYLVCKKLEITKFDVENFEISCHCYGEPFELGKHPQGTEVKAITYSAMQIIQDVEASNYEVFVIIDI
- MAPPIT interaction score (RpL35A): -0.294

B11: Cyp12a4 (protein)
chain: MLKVRSALSLIQSQKATLSLATQKRWQTNVATAEAREDSEWLQAKPFEQIPRLNMWALSMKMSMPGGKYKNMELMEMFEAMRQDYGDIFFMPGIMGNPPFLSTHNPQDFEVVFRNEGVWPNRPGNYTLLYHREEYRKDFYQGVMGVIPTQGKPWGDFRTVVNPVLMQPKNVRLYYKKMSQVNQEFVQRILELRDPDTLEAPDDFIDTINRWTLESVSVVALDKQLGLLKNSNKESEALKLFHYLDEFFIVSIDLEMKPSPWRYIKTPKLKRLMRALDGIQEVTLAYVDEAIERLDKEAKEGVVRPENEQSVLEKLLKVDRKVATVMAMDMLMAGVDTTSSTFTALLLCLAKNPEKQARLREEVMKVLPNKNSEFTEASMKNVPYLRACIKESQRLHPLIVGNARVLARDAVLSGYRVPAGTYVNIVPLNALTRDEYFPQASEFLPERWLRSPKDSESKCPANELKSTNPFVFLPFGFGPRMCVGKRIVEMELELGTARLIRNFNVEFNYPTENAFRSALINLPNIPLKFKFIDLPN
- MAPPIT interaction score (RpL37A): -0.0129

B12: CG1307 (protein)
chain: MGDKLLDPTQIINGLAVMLSFFVGYRYALKRGDAKDSVTEGAATPFSQESSVSSGSEASVSDKGYGGLNDNFKMVLVVRNDLKMGKGKIAAQCGHGAVGAYQRAVVRTPRLLRSWENCGCAKIAVRVESEAELMAIKKEAERQQLNTCLIRDAGRTQIEANSKTVLAVGPAAAADIDRVTGHLKLL
- MAPPIT interaction score (RpLP2): 0.942

B13: Csp (protein)
chain: MSAPGMDKRKLSTSGDSLYEILGLPKTATGDDIKKTYRKLALKYHPDKNPDNVDAADKFKEVNRAHSILSNQTKRNIYDNYGSLGLYIAEQFGEENVNAYFVVTSPAVKAVVICCAVITGCCCCCCCCCCCNFCCGKFKPPVNESHDQYSHLNRPDGNREGNDMPTHLGQPPRLEDVDLDDVNLGAGGAPVTSQPREQAGGQPVFAMPPPSGAVGVNPFTGAPVAANENTSLNTTEQTTYTPDMVNQKY
- MAPPIT interaction score (RpS10b): 1.05

B14: hpo (protein)
chain: MSEPEVTSVVDMKSPNISSSCSFFKLKKLSEESLLQPPEKVFDIMYKLGEGSYGSVYKAVHKESSSIVAIKLVPVESDLHEIIKEISIMQQCDSPYVVRYYGSYFKQYDLWICMEYCGAGSVSDIMRLRKKTLTEDEIATILSDTLQGLVYLHLRRKIHRDIKAANILLNTEGYAKLADFGVAGQLTDTMAKRNTVIGTPFWMAPEVIEEIGYDCVADIWSLGITALEMAEGKPPYGEIHPMRAIFMIPQKPPPSFREPDRWSTEFIDFVSKCLVKEPDDRATATELLEHEFIRNAKHRSILKPMLEETCAIREQQRANRSFGGVLAASQAKSLATQENGMQQHITDNAFMEDPGTLVPEKFGEYQQSSASDATMIAHAEQGVDEGTLGPGGLRNLSKAAAPAAASSAASPLDMPAVDSGTMVELESNLGTMVINSDSDDSTTAKNNDDQKPRNRYRPQFLEHFDRKNAGDGRGDEKPIATEYSPAAAEQQQQQQQQQQQQQQDEQHLASGANDLNNWEHNMEMQFQQISAINQYGLQQHQQQQQVLMAYPLMNEQLIALNNQPNLLLSNAAPMGQQGIPAAAPAQPPPAYQNQHMHTQSHAYVEGEFEFLKFLTFDDLNQRLCNIDHEMELEIEQLNKKYNAKRQPIVDAMNAKRKRQQNINNNLIKI
- MAPPIT interaction score (RpS20): 2.67 (active)
- MAPPIT interaction score (hpo; MAPPIT configuration: N-C): 1.43
- MAPPIT interaction score (hpo; MAPPIT configuration: N-N): -0.987
- MAPPIT interaction score (yki; MAPPIT configuration: N-C): -0.198
- MAPPIT interaction score (yki; MAPPIT configuration: N-N): -0.76

B15: l(2)gl (protein)
chain: MLKFIRGKGQQPSADRHRLQKDLFAYRKTAQHGFPHKPSALAYDPVLKLMAIGTQTGALKVFGQPGVELYGQHTLLNNSASELNVQLLEWVYGTGRILSLTAANQLILWEPVGATLLPIKTLPFDGKLKKVSSLCCSLSKDLLWIGTEGGNIYQLDLHTFTIKEPVIYHDVVLEQVPPAYKLNPGAIESIRQLPNSPSKLLVAYNRGLCVLWDFESASVQRAYIAPGHGQSVGLTVNFEGSEFTWYHADGSYATWSIDNPEPPSNVNYVPYGPDPCKSINRLYKGKRRSNDVIVFSGGMPRSAYGDHNCVSVHASDGHKVCLDFTSKVIDFFVTFENNRDVAEVLVVLLEEELCAYDLTDPNICAIKAPYLHSVHASAVTCNYLASEVVQSVYESILRAGDEQDIDYSNISWPITGGTLPDNLEESVEEDATKLYEILLTGHEDGSVKFWDCTGVLLKPIYNFKTSSIFGSESDFRDDAAADMSAEQVDEGEPPFRKSGLFDPYSDDPRLAVKKIAFCPKTGQLIVGGTAGQIVIADFIDLPEKVSLKYISMNLVSDRDGFVWKGHDQLNVRSNLLDGEAIPTTERGVNISGVLQVLPPASITCMALEASWGLVSGGTAHGLVLFDFKNFVPVFHRCTLNPNDLTGAGEQLSRRKSFKKSLRESFRKLRKGRSTRTNQSNQVPTTLEARPVERQIEARCADDGLGSMVRCLLFAKTYVTNVNITSPTLWSATNASTVSVFLLHLPPAQTAATAVPSASGNAPPHMPRRISAQLAKEIQLKHRAPVVGISIFDQAGSPVDQLNAGENGSPPHRVLIASEEQFKVFSLPQLKPINKYKLTANEGARIRRIHFGSFSCRISPETLQSMHGCSPTKSTRSHGDGEADPNISGSLAVSRGDVYNETALICLTNMGDIMVLSVPELKRQLNAAAVRREDINGVSSLCFTNSGEALYMMSSSELQRIALATSRVVQPTGVVPVEPLENEESVLEENDAENNKETYACDEVVNTYEIKNPSGISICTRPAEENVGRNSVQQVNGVNISNSPNQANETISSSIGDITVDSVRDHLNMTTTTLCSINTEETIGRLSVLSTQTNKASTTVNMSEIPNINISNLEDLESKRNTTETSTSSVVIKSIITNISHEKTNGDNKIGTPKTAPEESQF
- MAPPIT interaction score (RpS21): 0.14
